SF1 inhibitor: SF-1 (human) inhibition | CHO-K1 Gal4-SF-1 LBD luciferase reporter | inhibition, % at 10 µM | 65,000 compounds, 0.55% hits | AID 525;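 active = inhibition above the mean inhibition of all tested compounds plus 3 SD, cut at about 48% in these data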;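 note: 0% = SF-1 transfected cells with DMSO and 100% = mock-transfected cells lacking SF-1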
Target sequence (Q13285 whole entry, looked up, the tested form may be a part): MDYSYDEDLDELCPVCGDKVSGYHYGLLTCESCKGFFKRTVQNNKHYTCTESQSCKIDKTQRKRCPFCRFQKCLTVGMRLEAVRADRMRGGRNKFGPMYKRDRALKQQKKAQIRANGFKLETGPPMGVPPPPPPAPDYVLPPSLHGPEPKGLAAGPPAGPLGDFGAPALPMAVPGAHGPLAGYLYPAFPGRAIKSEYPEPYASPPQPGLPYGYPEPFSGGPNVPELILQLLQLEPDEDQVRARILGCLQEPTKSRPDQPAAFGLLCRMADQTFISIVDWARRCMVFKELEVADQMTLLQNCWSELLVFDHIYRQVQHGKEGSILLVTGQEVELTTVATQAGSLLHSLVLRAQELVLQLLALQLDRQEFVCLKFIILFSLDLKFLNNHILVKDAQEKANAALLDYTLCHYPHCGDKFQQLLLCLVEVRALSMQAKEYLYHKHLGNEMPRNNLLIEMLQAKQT
An asterisk follows results filed as active. The entries come from a sample that favours hits as a whole.

SMILES	SF1 inhibitor
Cc1c(N=C2SCC(=O)N2c2c(C)n(C)n(-c3ccccc3)c2=O)c(=O)n(-c2ccccc2)n1C	-21
O=C(Cn1cnc2sc(-c3ccccc3)cc2c1=O)NCc1ccco1	-38
C=CS(=O)(=O)c1ccc(Oc2ccc(S(=O)(=O)C=C)cc2)cc1	97*
CCn1c(CC(=O)Nc2ccc(C)cc2)nnc1SCC(=O)NCc1ccccc1	9
CC(=O)c1cccc(-n2nnnc2SCC(=O)N2CCCC2)c1	2
Cc1nnc(NC(=O)C2COc3ccccc3O2)s1 (stereo not given)	-52
CCCC(=O)Nc1cccc(C(=O)Nc2nccs2)c1	-22
O=C(Nc1nc(-c2ccc(Cl)s2)cs1)c1ccncc1	63*
CSc1nnnn1CCn1nnnc1SC	12
CSCc1nnc(NC(=O)c2ccc(S(=O)(=O)N(CC(C)C)CC(C)C)cc2)o1	48*
COCCn1c(C)cc(C(=O)COC(=O)c2n[nH]c3ccccc23)c1C	67*
CCC(=O)Nc1ccc(N2CCN(C(=O)c3ccccc3C)CC2)cc1	4
NC(=O)c1cc(Cl)cn(-c2ccccc2)c1=O	24
O=C(O)CCC(=O)N1CCN(c2cccc(Cl)c2)CC1	-10
COC(=O)c1cc(OC)c(OC)cc1NC(=O)CSc1nnnn1Cc1ccccc1	-16
O=C(Nc1ccc(F)c(F)c1)c1ccc2c(c1)OCO2	-66
CCc1ccc2[nH]cc(C(=O)N3CCCCCC3)c(=O)c2c1	1
CCN1C(=O)c2ccccc2S(=O)c2ccc(C(=O)NCCCN3CCCC3=O)cc21 (stereo not given)	-33
COc1ccc(Nc2nc(C)c3ccccc3n2)cc1	-99
Cc1nc(CNS(=O)(=O)c2ccc3ccccc3c2)cs1	11
COc1cccc(-c2csc(NC(=O)C3CC3)n2)c1	-60
COc1ccc(CC(=O)Nc2ccc(S(=O)(=O)NCC3CCCO3)cc2)cc1 (stereo not given)	7
COC(=O)C1=C(CN2CCCc3ccccc32)NC(=O)NC1c1ccc(F)cc1 (stereo not given)	75*
Cc1ccc(NC(=O)Cc2nn(C)c(=O)c3ccccc23)cc1F	80*
O=C(COC(=O)Cn1cnc2ccccc21)NCCC1=CCCCC1	-4
SMILES	SF1 inhibitor
COC(=O)c1ccc2c(=O)n(CCN3CCOCC3)c(SCC(=O)c3ccccc3)nc2c1	-8
O=C1CC(N2CCOCC2)C(=O)N1CCc1ccccc1 (stereo not given)	9
CCc1nn(CC(=O)O)c(=O)c2ccccc12	-18
O=C(/C=C\Nc1ccccn1)c1ccc(Cl)cc1	64*
COc1ccc(C2CC(C(F)(F)F)n3nc(C(=O)NCc4cn(C)nc4C)c(Cl)c3N2)cc1 (stereo not given)	20
CCn1c(SCC(=O)c2ccc(O)c(O)c2)nnc1-c1ccccc1OC	5
COc1cccc(Cn2c(NCc3ccco3)nc3c2c(=O)n(C)c(=O)n3C)c1	63*
COCCN(CCOC)S(=O)(=O)c1ccc(C(=O)Nc2nc(-c3ccncc3)cs2)cc1	5
Cc1ccc(S(=O)(=O)N(Cc2nccn2C)C(C)C)cc1	9
CCn1c(CNc2cccc(Cl)c2)nnc1SCc1ccccc1	13
Cc1nc2ccc3nc(NC(=O)c4ccc(S(=O)(=O)N5CCOCC5)cc4)sc3c2s1	12
COc1cc(NS(=O)(=O)c2ccc(C)cc2)c2ncccc2c1	94*
Cc1cc(-n2c(C)cc(C(=O)CSc3ncnc4ccccc34)c2C)no1	71*
O=C(NCc1ccccc1)c1noc2c1CCCCC2	-52
COCCn1c(C)cc(C(=O)CSc2nnc(C)s2)c1C	68*
CCn1c(C)nc2cc(-c3nc4n(n3)Cc3ccccc3-4)ccc21	96*
CCCN1C(=O)SC(CC(=O)Nc2ccc(Br)cc2)C1=O (stereo not given)	1
COc1ccc(C(=O)Nn2c(SCC(=O)NCc3ccco3)nc3ccccc3c2=O)cc1	62*
CCC(NC(=O)Nc1ncccc1C)(C(F)(F)F)C(F)(F)F	-7
CCC1(CC)C(=O)NC(=O)NC1=NCCc1ccc(O)cc1	4
CC(=O)Cc1nsc(NC(=O)c2cc(-c3cccc(C(F)(F)F)c3)oc2C)n1	-2
COc1cc(C(=O)Nc2ccc(N(C)C)cc2)cc(OC)c1OC	-62
COc1ccc(-c2ccc(-c3nnn(CC(C)=O)n3)cc2)cc1	-90
Cn1c2c(c(=O)n(C)c1=O)C(c1cc3c(cc1Br)OCO3)CC(=O)N2 (stereo not given)	15
c1ccc(-c2n[nH]c(-c3ccccn3)n2)nc1	-78
SMILES	SF1 inhibitor
O=C(c1cc(-c2cccc(O)c2)on1)N1CCN(C(c2ccccc2)c2ccccc2)CC1	5
COC(=O)N(C)CCCC1(C)C(=O)N(C)c2ccc(O)cc21 (stereo not given)	-2
Cc1nc2ccc(C(=O)c3ccccc3)cc2[nH]1	-57
O=C(NCc1cccs1)c1cc2c(s1)CCCC2	-25
Cc1ccccc1-c1noc(-c2ccc(O)cc2)n1	-33
O=C(NCC(=O)N(Cc1cccs1)C(C(=O)NC1CCCC1)c1ccco1)c1cccs1 (stereo not given)	-4
Cc1nnc(N2CCOCC2)c2ccccc12	-2
C=C(C)Cn1c(C2CC(=O)N(c3ccccc3F)C2)nc2ccccc21 (stereo not given)	-3
CCOC(=O)N1CCC(NC(=O)c2cnn3c(C(F)(F)F)cc(-c4cccc(OC)c4)nc23)CC1	2
COc1ccc([C@@H]2Sc3ccccc3N(CCN(C)C)C(=O)[C@@H]2OC(C)=O)cc1	-6
Cc1cc(C(=O)CNCc2ccco2)c(C)n1-c1ccc(F)cc1	-53
Cc1cnc(NC(=O)CSc2nnc(COc3c(C)cccc3C)o2)s1	1
O=C(Cn1ccsc1=NC(=O)c1ccco1)c1ccccc1	5
CCOC(=O)N1CCN(C(=O)CN2C(=O)CC(C)(C)S(=O)(=O)c3ccccc32)CC1	-4
CCN1CCN(Cc2nc3c(c(=O)n(C)c(=O)n3C)n2CCCc2ccccc2)CC1	9
Cc1c(NC(=O)CCCCCN2C(=O)C3C4C=CC(C4)C3C2=O)c(=O)n(-c2ccccc2)n1C (stereo not given)	-11
CC1CN(c2oc(Cc3cccc4ccccc34)nc2C#N)CC(C)O1 (stereo not given)	14
Cc1noc(C)c1CSc1nc2ccccc2s1	-19
c1ccc(-c2csc(Nc3cccnc3)n2)nc1	-57
O=C(CN1CCN(c2ccccn2)CC1)Nc1cccc(C(F)(F)F)c1	16
COc1ccc(NC(=O)N2CCCC(c3nc(-c4ccc(C(C)C)cc4)no3)C2)cc1 (stereo not given)	59*
CCOC(=O)C(C)Oc1cccc2c(=O)n(CC(=O)NCc3ccc4c(c3)OCO4)ccc12 (stereo not given)	83*
COc1ccc(O)c(C(=O)CC(=O)c2ccc(F)cc2)c1	52*
Cc1nnc(NC(=O)c2ccc(S(=O)(=O)N(C)Cc3ccccc3)cc2)o1	22
Cc1ccc(-n2ncc3c(N4CCCC(C)C4)ncnc32)c(C)c1 (stereo not given)	-59
SMILES	SF1 inhibitor
NC(=O)C1CCC(NC(=O)OCc2ccccc2)CC1 (stereo not given)	-6
Clc1ccc(-n2ncc3c(N4CCCCCC4)ncnc32)cc1	76*
CC1C(O)=C(c2nc3ccccc3[nH]2)C(=N)N1c1ccccc1 (stereo not given)	-54
COc1cc(NC(=O)CN2C(=O)c3ccccc3C2=O)c(C(=O)O)cc1OC	-4
Clc1ccc(C2=Nn3c(nnc3-c3cccnc3)SC2)s1	6
CC(C)CCn1c(Sc2nc3ccccc3s2)nc2c1c(=O)[nH]c(=O)n2C	12
O=C(CN(Cc1ccco1)C(=O)CNS(=O)(=O)c1ccc(F)cc1)NCCc1ccccc1	-2
COc1ccc(C)cc1Cn1c(S(C)(=O)=O)nc2ccccc21	3
COCCn1c(C)cc(C(=O)CSc2nc3ccccc3c(=O)[nH]2)c1C	-8
CCOC(=O)c1c(C)[nH]c(C)c1C(=O)COC(=O)CCOc1ccccc1OC	-2
CCOC(=O)N1CCC(N2C(=O)c3ccc(C(=O)Nc4ccc(F)cc4F)cc3C2=O)CC1	-6
O=C(Nc1nccs1)c1ccc(Cl)s1	-58
Cc1nc(N2CCN(c3ccccc3)CC2)[nH]c(=O)c1Cc1cccc2ccccc12	52*
